An excerpt weighted towards active compounds, which were near 2.3% of everything screened.
Nrf2 ARE act: activates Nrf2 signaling; AID 624171; AREc32 ARE-luciferase reporter (MCF7-derived line), luminescence, 24 h; Potency, µM (series often up to 46.1 µM), for the others: at the top dose activation, hits mostly activators; hit rate 0.31% among 410,000; also: potency is read from the fitted curve at half-maximal effect; % of control where 0% means no effect; nearly all actives have a fitted effect of over 65% in size
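Nrf2 activation is followed as ARE-luciferase induction in the AREc32 line after one day of compound treatment; luminescence is read with Steady-Glo.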
A549 tox: A549 cytotoxicity, counter-screen for Nrf2 inhibitors; A549 ARE-Fluc cells, CellTiter-Fluor viability, 18-24 h; Potency, µM (top dose mostly 46 µM), for inactives: at the highest dose activity change, negative = cytotoxicity, actives largely listed as inhibitors; hit rate 0.16% among 390,000; AID 504648; also: potency is read from the fitted curve at half-maximal effect; % is scaled to controls: 0 for no effect and ±100 for the full control effect
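A549 ARE-Fluc cells in 5% FBS OPTI-MEM, 5000 cells/well, rested 2 h then exposed to compounds in concentration-response for 18-24 h at 37 °C. Viability by CellTiter-Fluor fluorescence (Ex 405/Em 525) after 30 min; luciferase luminescence (BugLite, 15 min, RT) read afterwards.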
Giardia kill: kills Giardia lamblia | activity change, % at 7.66 µM, hits read low | hit rate 0.15% among 340,000 | AID 540267 | Giardia lamblia trophozoite viability; in the data active = activity change below about -80%; inconclusive = between about -30% and that limit;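 also: parasites exposed to compound for two days anaerobically before the ATP read; % is scaled to controls: 0 for no effect and ±100 for the full control effect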
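Viability, read as ATP luminescence: trophozoites at 100 cells/well, compound added, 48 hrs anaerobic at 37 deg C, then 15-30 min room-temperature development before reading.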
Anesthetic bind: candidate novel general anesthetic via apoferritin binding. hit rate 0.074% among 350,000. AID 485281. Potency, µM (titrated, usually from 77.5 µM), without a hit: at the highest dose activity change, negative = displacement, actives largely listed as inhibitors. apoferritin/1-aminoanthracene competitive binding, fluorescence; also: potency is read from the fitted curve at half-maximal effect; % is scaled to controls: 0 for no effect and ±100 for the full control effect; nearly all actives have a fitted effect of over 20% in size
Target sequence (P02791 2-175 limits assumed): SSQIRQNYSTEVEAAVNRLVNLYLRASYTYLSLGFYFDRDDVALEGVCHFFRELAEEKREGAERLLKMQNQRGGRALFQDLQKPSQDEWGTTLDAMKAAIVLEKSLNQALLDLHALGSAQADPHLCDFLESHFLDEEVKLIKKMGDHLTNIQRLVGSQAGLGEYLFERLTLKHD
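10 uM apoferritin + 50% sat. 1-AMA, PBS; cpd 10 min RT; Ex380/Em535 endpoint; normalized to free probe vs complex; 4-param Hill fit; propofol titration as pos. ctrl.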
IDH1 R132H inh: blocks human mutant IDH1 R132H enzyme; O75874; Potency, µM (series often up to 76.6 µM), for inactives: at the top dose activity change, negative = inhibition, hits mostly inhibitors; IDH1-R132H enzyme, NADPH consumption, diaphorase/resazurin fluorescence; hit rate 0.093% among 390,000; AID 602179; also: potency is read from the fitted curve at half-maximal effect; % is scaled to controls: 0 for no effect and ±100 for the full control effect; nearly all actives have a fitted effect of over 65% in size
Target sequence (O75874 whole entry R132H, stated change not applied): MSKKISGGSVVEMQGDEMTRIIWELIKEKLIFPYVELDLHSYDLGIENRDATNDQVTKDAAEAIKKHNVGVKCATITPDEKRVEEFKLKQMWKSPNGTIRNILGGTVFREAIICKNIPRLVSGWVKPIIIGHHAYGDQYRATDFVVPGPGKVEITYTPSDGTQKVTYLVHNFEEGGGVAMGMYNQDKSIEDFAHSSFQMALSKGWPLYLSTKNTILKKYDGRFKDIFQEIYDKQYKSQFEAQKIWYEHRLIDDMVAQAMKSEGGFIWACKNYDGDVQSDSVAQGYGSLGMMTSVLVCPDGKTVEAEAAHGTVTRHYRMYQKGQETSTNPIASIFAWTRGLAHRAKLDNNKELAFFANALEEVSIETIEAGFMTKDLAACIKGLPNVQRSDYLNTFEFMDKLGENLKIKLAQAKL
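IDH1-R132H (0.5 ug/mL dispensed) in pH 7.5 Tris buffer was preincubated 30 min with compound, then given a substrate mix of 0.016 mM NADPH and 2 mM alpha-KG for 80 min at room temperature; remaining NADPH was read by diaphorase/resazurin fluorescence.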
Nrf2 block: blocks Nrf2 signaling; AID 504444; A549 ARE-Fluc reporter, luciferase luminescence, 18-24 h; Potency, µM (highest dose often 46 µM), for inactives: top-dose activity change, negative = inhibition, hits mostly inhibitors; hit rate 2.1% among 360,000; also: potency is read from the fitted curve at half-maximal effect; % is scaled to controls: 0 for no effect and ±100 for the full control effect; nearly all actives have a fitted effect of over 60% in size
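Concentration-response testing used A549 ARE_Fluc cells at 5000 cells/well. Following an 18-24 h compound incubation, viability was read by fluorescence (Ex 405/Em 525) and luciferase output by luminescence.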
* hit, by the source's call; ? = inconclusive; . = no result given; [ ] = remark or other dose. Unless noted, calls follow the shape of the dose curve; as a rule, active = well fitted curve in the direction sought with a large enough effect; inconclusive = small, poorly fitted or top-dose-only effect, or another doubt; inactive = no such curve, though single readings can be large; an effect the other way counts as inactive or inconclusive.

SMILES	Nrf2 ARE act	A549 tox	Giardia kill	Anesthetic bind	IDH1 R132H inh	Nrf2 block
CCOC(=O)c1ccc(N2C(=O)C3C(C2=O)C(C(=O)c2ccc(Cl)cc2)N2CCCC32)cc1 (configuration not stated)	14µM*	-16%	6	?	5%	14%
CCN(CC)C(=O)c1nn(-c2ccccc2)c2c1C1CCC2(C)C1(C)C (configuration not stated)	5%	-18%	-8	-18%	-4%	16µM*
COc1cc2c(cc1OC)C1O[C@](CCCCN3C(=O)c4ccccc4C3=O)(C2)OC2=C1C(=O)OC1(CCCCC1)C2	.	.	.	-20%[15.3 µM]	.	.
O=C(Nc1cccc(F)c1)C1CC(=O)N(c2ccc(Br)cc2)C1 (configuration not stated)	1%	1%	-15	2%	-5%	-7%
COc1ccc(Cn2c(SCc3cc(C)ccc3C)nc3cc(OC)c(OC)cc3c2=N)cc1	0%	18µM*	4	?	?	23µM*
Cn1cnc2c(NCc3ccccc3)nc(Cl)nc21	.	11%	7	.	.	15%
O=C(Nc1ccc2c(c1)OCCO2)c1ccc2ccccc2n1	7.9µM*	-10%	-26	-23%	23%	?
C[C@@H]1[C@@H](Sc2ccccc2)CC(=O)O[C@@H]1c1ccc(-c2ccccc2)cc1	?	-8%	-12	61%	13%	18µM*
COc1ccc2[nH]c3c(c2c1)CCN1C(=O)C(CC(=O)NCCC2=CCCCC2)C[C@H](C(=O)N2CCCCC2)[C@@]31CCc1ccccc1 (some centres not stated)	0%	-25%	7	.	-1%	18µM*
CC(C)CCN(C(=O)c1csnn1)C(C(=O)NC1CCCC1)c1ccc(F)cc1 (configuration not stated)	4%	18µM*	-26	-12%	-13%	23µM*
CCOc1ccc2nc(N3CCCC(C(=O)NCc4ccc(OC)cc4)C3)sc2c1 (configuration not stated)	5%	-6%	.	33%	-10%	?
COc1ccc2nc(-c3ccc(F)cc3)sc2c1	5%	8%	-14	.	.	?
Cc1cc2c(C)cc(=O)[nH]c2cc1NC(=O)CCl	?	19%	3	-10%	2%	?
N#Cc1ccccc1NC(=O)c1ccccc1OCC(=O)NCc1ccco1	11µM*	10%	35	-12%	-2%	0%
COc1cc(C(=O)Nc2ccc(-c3nc4cc(C)ccc4o3)c(O)c2)cc(OC)c1OC	0%	-16%	-9	3%	0%	21µM*
CCn1c(N2CCN(S(=O)(=O)c3ccc(OC)cc3)CC2)nc2ccccc21	0%[9.22 µM]	-17%	6	0%	-9%	21µM*
O=C(/C=C/c1c(F)cccc1Cl)Nc1ccc(S(=O)(=O)Nc2ncccn2)cc1	12%	4%	-8	3%	-3%	6%
c1ccc(CN(Cc2ccccc2)Cc2nnc(-c3cc4ccccc4[nH]3)o2)cc1	.	0%	.	.	.	15%
COc1cc(OC)cc(C(=O)Nc2ccc(-c3nc4cc(C(C)C)ccc4o3)cc2)c1	14%	-4%	.	-11%	?	15µM*
Cc1sc(NC(=O)c2ccccc2F)c(CN2CCCCC2C)c1C (configuration not stated)	13µM*	-2%	-13	?	7%	?
Cc1csc2c(N3CCN(C(=O)NC(C)(C)C)CC3)ncnc12	-1%	-16%	-5	4%	-3%	18µM*
CCCCn1c(C)cc2c(c1=O)C1O[C@](c3ccsc3)(Cc3ccccc31)O2	.	.	.	-15%[15.3 µM]	.	.
Cc1ccc(C2C3=C(CC(C)(C)CC3=O)N=C3c4ccccc4C(=O)C32)cc1 (configuration not stated)	0%	?	0	?	3%	?
CCOc1ccc(C(=O)NCc2cccs2)cc1	2%	-2%	-3	-11%	-2%	?
Cn1c2ccccc2c(=O)c2ccc(NCc3ccc4c(c3)OCO4)cc21	7%	-31%	-11	.	-4%	26µM*
SMILES	Nrf2 ARE act	A549 tox	Giardia kill	Anesthetic bind	IDH1 R132H inh	Nrf2 block
COC(=O)c1c(NC(=O)/C=C/C(=O)O)sc(C)c1-c1ccc(C)cc1	20µM*	-26%	-12	-11%	-3%	?
Cc1ccc(S(=O)(=O)N(C)C)cc1NC(=O)C(C)NC(C)c1cccs1 (configuration not stated)	0%	9%	4	-1%	21%	?
Cc1cccc(C(=O)N/N=C/c2ccc(OCC(=O)N3CCCCC3)cc2)c1	0%	-2%	-8	-19%	5%	0%
COc1ccc(/C=C/C(=O)NCc2cn(C)nc2C)cc1COc1ccc(Br)cc1	0%	-24%	16	3%	-2%	18µM*
COc1ccc(Cn2c(CCC(=O)Nc3cc(OC)c(OC)c(OC)c3)nc3cccnc32)cc1	4%	-13%	.	-13%	6%	-21%
CC1CC1C(=O)Nc1nc(-c2ccc(Cl)s2)cs1 (configuration not stated)	5%	2%	-4	-5%	9%	23µM*
O=C(Nc1cccnc1)c1ccc(COc2ccccc2Br)o1	0%	-13%	4	-5%	2%	6.5µM*
OCc1ccccc1-c1ccc2nccn2c1	2%	.	.	.	.	.
CC1(C)[N+]([O-])=C2C(=[N+]([O-])C1(C)C)c1ccccc1/C2=N\O	0%	-7%	-98*	-13%	1%	15%
Cc1ccc(CN=c2c([N+](=O)[O-])nn(-c3cccc(C)c3)n2O)cc1	6%	1%	-83*	?	7%	?
O=C(Nc1ccc(Cn2cccn2)cc1)c1ccc(COc2ccccc2Br)cc1	1%	?	9	-13%	7%	9.2µM*
CN(CC(=O)Nc1ccc(Cl)c(C(F)(F)F)c1)C(=O)c1ccc(S(=O)(=O)N2CCOCC2)cc1	1%	-18%	4	.	0%	?
Cc1ccc(-c2nc3cccc(C)n3c2Nc2ccc(F)cc2)o1	.	1%	-11	.	.	-11%
CC(C)(C)C(=O)Nc1ccc(-c2nc3ccccc3s2)cc1	-3%	1%	.	3%	0%	2.6µM*
CCOc1ccc(S(=O)(=O)Nc2ccc(F)cc2)c(C)c1C	3%	-27%	-2	-12%	10%	18µM*
O=C(Nc1ccc(OCc2ccccc2Cl)cc1)c1cccnc1	-2%	0%	-9	?	-5%	9.2µM*
COc1cccc(N=c2oc3ccc(OC)cc3cc2-c2nc3ccccc3[nH]2)c1	14%	13µM*	-11	-9%	3%	?
COc1ccc(CCNC(=O)Cn2cc(C(=O)c3ccccc3)c(=O)c3ccc(C)nc32)cc1OC	0%	0%	.	?	9%	?
COc1ccc2nc(N(CCN(C)C)C(=O)/C=C/c3cccs3)sc2c1	10µM*	-4%	-6	-16%	-4%	-25%
CC(C)CC(N)c1csc(Nc2ncccn2)n1 (configuration not stated)	-1%	.	.	.	.	.
